High-throughput results: PubChem, National Center for Advancing Translational Sciences (NCATS)
The entries come from a sample that favours hits as a whole.
Pf Dd2 inh – qHTS Primary assay for Inhibitors of Plasmodium falciparum Dd2 growth in vitro; P. falciparum Dd2 growth, SYBR Green, 72 h; Potency, µM (top dose mostly 28.9 µM), actives largely listed as inhibitors; 120,000 compounds, 4.3% hits; AID 1347417, 2020; active means well fitted inhibition curve with a large enough effect; further: nearly all actives have a fitted effect of over 65% in size
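Readout: SYBR Green fluorescence, 485 nm excitation, 535 nm emission, after ~16 h lysis at 37C. Before that, Dd2-infected red cells (2.5% hematocrit) grew 72 h with compound, 29 uM top final concentration.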
Numbers stand for hits; – = inactive; [ ] = remark or other dose.

SMILES | Pf Dd2 inh
COCCCNC(=O)CSC1=Nc2ccccc2C2=NC(CCC(=O)NCc3ccccc3OC)C(=O)N12 (configuration not stated) | –
CC(C)Oc1cccc(C2CC(=O)Nc3cc4c(cc32)OCO4)c1 (configuration not stated) | –
COc1cccc(NC(=O)CCc2nc(-c3cccs3)no2)c1 | –
COc1ccccc1OCCC1CCN(C(=O)NCC(C)C)C1 (configuration not stated) | –
Cc1cccc(NC(=O)N2CCC(CCOc3ccc(F)cc3)C2)c1 (configuration not stated) | –
CS(=O)(=O)N(C1CCOCC1)C1CN(C(=O)C2(c3ccccc3)CC2)C1 | –
CCCCN(CCCNC(=O)c1ccc(Sc2ccc(Cl)cc2)c(NC(C)=O)c1)c1ccccc1 | –
CC(C)C(=O)N1C[C@@H]2CCCN3CCC[C@@H]([C@H]23)[C@H]1CCCC(=O)NCC1CC1 | –
CCCN(CC1CCOC1)S(=O)(=O)c1cc(OC)ccc1OC (configuration not stated) | –[5.79 µM]
CCCN(CC1CC1)C(=O)CCC[C@@H]1[C@H]2CCCN3CCC[C@@H](CN1C(C)=O)[C@@H]23 | –
CC1CCCCN1C(=O)Cn1ncc2c3ccccc3n(Cc3ccccc3F)c2c1=O (configuration not stated) | 13µM
CCn1cc(CN(C)C(=O)c2ccc(N3CC4CC(C3)[C@H]3CCCC(=O)N3C4)nc2)c(C)n1 (some centres not stated) | –
O=C1Nc2ccccc2CC12CCN(Cc1ccccc1)CC2 | 3.55µM
CCOc1ccc(-c2nnc(SCC(=O)c3ccccc3)n2-c2ccccc2)cc1 | –
Cc1ccc(CN(Cc2ccco2)C(=O)COc2ccccc2C)cc1 | –
COc1ccc2[nH]c3c(c2c1)CCN(C)C31CCN(C(=O)c2ccccc2)CC1 | –
CCCCN1C(=O)[C@@H]2C[C@@H](O)CN2C2(CN(C3CCN(C(C)=O)CC3)C2)C1=O | –
COc1ccc(CNC(=O)C[C@@H]2CCNC[C@@H]2Cc2cc(CN(C)Cc3ccccc3)on2)cc1 | –
O=C(CC1N=C2c3ccccc3N=C(SCc3ccc(F)cc3)N2C1=O)NCc1ccc2c(c1)OCO2 (configuration not stated) | –
CN(c1ccc(F)cc1)S(=O)(=O)N1CCCC(C(=O)NCc2cccc(Br)c2)C1 (configuration not stated) | –
COc1ccc(-c2noc(N3CCC(C(=O)Nc4cccc(C)c4C)CC3)n2)cc1 | –
CCOC(=O)C1CCCN(S(=O)(=O)c2ccc3[nH]c(=O)oc3c2)C1 (configuration not stated) | –
Cc1cccc2c1-c1sc(C(=O)NCCCN3CCN(c4cccc(Cl)c4)CC3)cc1CO2 | –
O=C(Nc1ccc(Br)cc1)c1ccc(Br)c(S(=O)(=O)N2CCCCC2)c1 | –
Cc1cc(S(=O)(=O)C(CNC(=O)c2ccc(OC(C)C)cc2)c2cccs2)ccc1F (configuration not stated) | 5µM
SMILES | Pf Dd2 inh
Cc1ccc(C(=O)N2CCC(N3C(=O)C4(CCCC4)C3c3ccccc3)CC2)s1 (configuration not stated) | –
CCc1ccc(Oc2c(C(F)(F)F)oc3c(CN4CCN(C)CC4)c(O)ccc3c2=O)cc1 | 0.282µM
COc1cc(CN2CCC3(CCN(CC4CC4)CC3)C(CO)C2)ccc1F (configuration not stated) | 8.9µM
Cc1cc(C)c2c(CC(=O)Nc3nnc(CC(C)C)s3)coc2c1 | –
CCOc1cc(-c2nccn2CCNc2cccnc2)ccc1O | –
Cc1ccc(S(=O)(=O)N[C@H]2C[C@@H](c3nc(C(C)C)no3)N(C)C2)cc1 | –
O=C(Cc1c[nH]c2ncc(-c3ccccc3Oc3ccccc3)cc12)N1CCOCC1 | –
O=C(c1ccco1)N1CCC(Oc2cccc(F)c2)C1 (configuration not stated) | –
CC[C@@]1(C(=O)O)C[C@H](C(=O)N(C)CCOC)[C@H](c2ccc(OC)cc2)N1C | –
CN1C(=O)C(CC(=O)NC2CC2)=C2CCCCC21 (configuration not stated) | –
CC1=NS(=O)(=O)N(C)C=C1C(=O)OCc1nc(-c2cccc(Br)c2)no1 | –
O=C(Nc1ccc2n(c1=O)C[C@H]1C[C@@H]2CN(C(=O)Nc2ccccc2)C1)c1ccncc1 | –
CCCCN(C)CCNC(=O)C1CCN(c2nc3ccc(CC)cc3s2)CC1 | 10µM
CCn1nccc1C(=O)NCCC1CCN(C(=O)Nc2ccccc2)CC1 | –
COc1ccc(C(=O)N2CCC3(CC2)CC(=O)N(c2ccccc2)c2ccccc2O3)cc1 | –
OCC1(CC2CC2)CCCN(Cc2cccc(OCc3ccccn3)c2)C1 (configuration not stated) | 5.6µM
COc1ccc(OC2CN(Cc3ccccc3)C2)cc1 | –
CCCCCCOc1ccc(C2C(=O)N(C3CCCCC3)CC(=O)N2CCCC)cc1 (configuration not stated) | 8.9µM
